{"source": "PubChem BioAssay AID1851", "about": "(National Center for Advancing Translational Sciences (NCATS), 2009)", "note": "Hit rate of the full screen: of about 16,000 compounds, about 5,100 (32%) were called active. Roughly 25% stayed inconclusive and do not appear here. Some of the results follow. A number with no mark means an inactive call. Calls follow the shape of the dose curve; as a rule, active = well fitted curve in the direction sought with a large enough effect; inconclusive = small, poorly fitted or top-dose-only effect, or effect the other way; inactive = no such curve, though single readings can be large or run the other way. % is scaled to controls: 0 for no effect and ±100 for the full control effect."}
{"biological_target": "Cytochrome P450 3A4 (Homo sapiens) (UniProt P08684)", "sequence (P08684 whole entry, looked up)": "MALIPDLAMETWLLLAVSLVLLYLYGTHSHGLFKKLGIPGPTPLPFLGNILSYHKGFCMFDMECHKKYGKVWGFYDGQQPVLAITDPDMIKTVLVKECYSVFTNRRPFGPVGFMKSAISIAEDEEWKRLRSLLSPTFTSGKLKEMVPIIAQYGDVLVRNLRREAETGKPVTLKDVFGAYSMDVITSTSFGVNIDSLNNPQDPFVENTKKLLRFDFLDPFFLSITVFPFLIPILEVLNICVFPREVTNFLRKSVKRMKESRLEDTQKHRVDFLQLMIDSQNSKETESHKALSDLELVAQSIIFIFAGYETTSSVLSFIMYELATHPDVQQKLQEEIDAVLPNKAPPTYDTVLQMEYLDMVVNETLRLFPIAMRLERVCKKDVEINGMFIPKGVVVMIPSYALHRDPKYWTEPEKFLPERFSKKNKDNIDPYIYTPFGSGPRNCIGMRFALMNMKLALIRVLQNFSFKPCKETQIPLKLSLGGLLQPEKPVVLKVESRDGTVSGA", "experiment": "Cytochrome panel assay with activity outcomes", "conditions": "recombinant CYP, pro-luciferin dealkylation, luminescence, p450-cyp3a4; series mostly up to 57.1 µM"}
{"smiles": "O=C(/C=C/c1ccc(Br)cc1)NC1CCCCCC1", "activity, negative = inhibition": "-12.6% [at 11.4 µM]"}
{"smiles": "CCN(CC)C(=O)c1sc2[nH]c(=S)n(-c3ccccc3)c(=O)c2c1C", "AC50": "inactive"}
{"smiles": "O=C(O)CN(CCN(CC(=O)O)CC(=O)O)CCN(CC(=O)O)CC(=O)O", "AC50": "inactive"}
{"smiles": "COc1ccc(NC(=O)N2CC[C@@]3(CCCNC3)C2)cc1", "AC50": "inactive"}
{"smiles": "CN(C)CCC=C1c2ccccc2CCc2ccccc21", "AC50": "inactive"}
{"smiles": "COc1ccccc1N1CCN(c2nc(-c3ccccc3)cc(C(F)(F)F)n2)CC1", "AC50": "inactive"}
{"smiles": "Cc1ccc(OCC(=O)NNC(=O)CCC(=O)Nc2ccc(C)cc2C)cc1", "AC50": "inactive"}
{"smiles": "CC12CCC(C(=O)O)(C/C1=N\\O)C2(C)C", "note": "(stereo unspecified)", "AC50": "inactive"}
{"smiles": "Clc1ccccc1NN(Cc1ccncc1)c1ccccc1Cl", "AC50": "0.251 µM (active)"}
{"smiles": "CCOC(=O)C1=NNC2(c3ccc(Cl)cc3)C(=O)N(c3cc(C)cc(C)c3)C(=O)C12", "note": "(stereo unspecified)", "AC50": "2.24 µM (active)"}
{"smiles": "CCOc1ccc(NCc2nnc(SCc3ccccc3Cl)n2-c2ccccc2)cc1", "AC50": "14.1 µM (active)"}
{"smiles": "CCOc1ccc2c(ccc(/C=C\\c3cc(C)c4cccnc4c3O)[n+]2C)c1", "activity, negative = inhibition": "-23.9% [at 11.4 µM]"}
{"smiles": "Cn1cnc([N+](=O)[O-])c1Sc1nc(N)nc2c1ncn2Cc1ccccc1", "activity, negative = inhibition": "-11.4% [at 11.4 µM]"}
{"smiles": "CC(=O)Nc1ccc(C2=NN(CC#N)C(=O)SC2)cc1", "AC50": "inactive"}
{"smiles": "Cn1c(=O)c2c(nc(C(=N)SCC(=O)O)n2C)n(C)c1=O", "activity, negative = inhibition": "-27.7% [at 11.4 µM]"}
{"smiles": "CC(C)(N)C(=O)N[C@@H]1C(=O)N2[C@@H]1SC(C)(C)[C@H]2C(=O)O", "activity, negative = inhibition": "-5.57% [at 11.4 µM]"}
{"smiles": "O=C(c1cc(-c2ccncc2)nc2ccccc12)N1CCN(c2ccc(N3CCOCC3)nn2)CC1", "AC50": "1.58 µM (active)"}
{"smiles": "CO[C@@H](NC(N)=O)C(=O)O", "activity, negative = inhibition": "-10.7% [at 11.4 µM]"}
{"smiles": "CN(C)c1ccc(NC(=O)CSc2nc(N)c(C(=O)Nc3ccc(N(C)C)cc3)s2)cc1", "AC50": "4.47 µM (active)"}
{"smiles": "Cc1cc(OCCNCCO)cc(C)c1Cl", "AC50": "inactive"}
{"smiles": "Cc1cccc(CN(C)CCc2ccccn2)c1", "AC50": "inactive"}
{"smiles": "Cc1ccc(NC(=O)c2cc(Cl)nc3ccccc23)cc1", "AC50": "10 µM (active)"}
{"smiles": "Cc1noc(C)c1-c1cc(NCc2ccccc2)ncn1", "AC50": "inactive"}
{"smiles": "COc1ccc(NC(=O)CN2CCN(CC(=O)Nc3ccccc3Cl)CC2)cc1", "AC50": "10 µM (active)"}
{"smiles": "CC(C)(C)c1ccc(COC(=O)CNC(=O)CNC(=O)Cc2ccccc2)cc1", "AC50": "12.6 µM (active)"}
{"smiles": "CCCC(=O)n1nc(-c2cccnc2)nc1N", "activity, negative = inhibition": "0.62% [at 2.29 µM]"}
{"smiles": "Cc1[nH]n(-c2ccccc2)c(=O)c1CCOC(=O)c1ccc(C(F)(F)F)cc1", "AC50": "14.1 µM (active)"}
{"smiles": "Nc1nnc(CC(=O)N/N=C/c2cccc([N+](=O)[O-])c2)s1", "AC50": "28.2 µM (active)"}
{"smiles": "COc1ccc2cc(C)c3nnc(SCC(=O)Nc4nc(-c5ccccc5)cs4)n3c2c1", "AC50": "2.24 µM (active)"}
{"smiles": "O=c1[nH]c2[nH]c(=S)[nH]c(=S)c2[nH]1", "activity, negative = inhibition": "-17.9% [at 11.4 µM]"}
{"smiles": "O=C(NCC1CCC(C(=O)O)CC1)OCc1ccccc1", "note": "(stereo unspecified)", "AC50": "inactive"}
{"smiles": "CCOC(=O)[C@]1(CC(=O)O)CCCC1=O", "activity, negative = inhibition": "-3.51% [at 11.4 µM]"}
{"smiles": "COc1ccc2[nH]cc(CCNc3ccnc(-c4ccoc4)n3)c2c1", "AC50": "3.16 µM (active)"}
{"smiles": "Cc1cccc(CNc2nc(-c3ccoc3)nc3ccccc23)c1", "AC50": "6.31 µM (active)"}
{"smiles": "COc1ccc(C(C(=O)NC2CCCC2)N(Cc2ccc(F)cc2)C(=O)c2ccn[nH]2)cc1OC", "note": "(stereo unspecified)", "AC50": "3.98 µM (active)"}
{"smiles": "C#CCCCO/N=C1/C[C@@H](O)[C@@H](O)[C@@H]2[C@@H]3C(=O)N(CC)C(=O)[C@H]3CC[C@H]12", "activity, negative = inhibition": "-27.7% [at 11.4 µM]"}
{"smiles": "COc1ccccc1-c1nc(NCCNC(C)=O)c2ccccc2n1", "AC50": "inactive"}
{"smiles": "COc1ccccc1CNC(=O)CSc1nc2nc(C)cc(C)n2n1", "AC50": "14.1 µM (active)"}
{"smiles": "CCCCOC(=O)C1=C(C)Nc2ncnn2C1c1cc(OC)ccc1OC", "note": "(stereo unspecified)", "AC50": "7.08 µM (active)"}
{"smiles": "CN(C)[C@H]1C(=O)C(C(=O)NCN2CCCC2)=C(O)[C@]2(O)C(=O)C3=C(O)c4c(O)cccc4[C@@](C)(O)[C@H]3C[C@@H]12", "AC50": "inactive"}
{"smiles": "[O-][N+]1(CC[N+]2([O-])CCCCC2)CCCCC1", "activity, negative = inhibition": "-11.4% [at 11.4 µM]"}
{"smiles": "CC(C)(C)NC(=O)Cn1cnc([N+](=O)[O-])n1", "AC50": "inactive"}
{"smiles": "O=C(CCCn1c(=S)[nH]c2cc3c(cc2c1=O)OCO3)N1CCN(c2ccccc2)CC1", "AC50": "0.447 µM (active)"}
{"smiles": "COc1ccccc1N1CCN(CCCCNC(=O)c2ccc3ccccc3c2)CC1", "AC50": "inactive"}
{"smiles": "Cc1noc(C)c1-c1ccc2ncnc(N3CCN(C)CC3)c2c1", "AC50": "25.1 µM (active)"}
{"smiles": "CCc1cc(C(c2ccccc2OC)N2CCOCC2)c(NC(=O)c2ccccc2)s1", "note": "(stereo unspecified)", "AC50": "4.47 µM (active)"}
{"smiles": "Cc1ccc(C2C(=O)N(C3CCCC3)CC(=O)N2CC2COc3ccccc3O2)cc1", "note": "(stereo unspecified)", "AC50": "3.98 µM (active)"}
{"smiles": "CN1CCCC[C@@H]1CCN1c2ccccc2Sc2ccc(S(C)=O)cc21", "note": "(stereo partly specified)", "AC50": "inactive"}
{"smiles": "COc1ccccc1CN1CC[C@@]2(CCCN(C(=O)c3ccco3)C2)C1", "AC50": "20 µM (active)"}
{"smiles": "COC(=O)c1cc(NC(=O)N2c3ccccc3Sc3ccccc32)cc(C(=O)OC)c1", "AC50": "7.94 µM (active)"}
{"smiles": "COc1cccc(-c2noc(-c3cccnc3)n2)c1", "AC50": "5.01 µM (active)"}
{"smiles": "O=C(c1cc(C(F)(F)F)cc(C(F)(F)F)c1)N1CCC[C@@]2(CCN(Cc3ccccc3)C2)C1", "AC50": "5.01 µM (active)"}
{"smiles": "COc1cc2nc(N(C)CCCNC(=O)[C@@H]3CCCO3)nc(N)c2cc1OC", "AC50": "inactive"}
{"smiles": "CC1CCc2cc(F)ccc2N1C(=O)CSc1nnc2c(n1)[nH]c1ccc(F)cc12", "note": "(stereo unspecified)", "AC50": "2 µM (active)"}
{"smiles": "O=C(Nc1ccc2nc(-c3ccc(Br)o3)[nH]c2c1)c1ccco1", "AC50": "14.1 µM (active)"}
{"smiles": "COc1ccc(NC(=O)CSc2nnc(C3CC3)n2N)cc1", "activity, negative = inhibition": "-8.56% [at 11.4 µM]"}
{"smiles": "COc1cccc(/C=N/NC(=O)c2cccc([N+](=O)[O-])c2)c1OS(=O)(=O)c1ccc(C)cc1", "AC50": "1.12 µM (active)"}
{"smiles": "CC1CC/C(=C\\c2ccc3c(c2)OCO3)C(=O)/C1=C/c1ccc2c(c1)OCO2", "note": "(stereo unspecified)", "AC50": "1.58 µM (active)"}
{"smiles": "N#Cc1c(NC(=O)CCC(=O)O)ccc2ccccc12", "activity, negative = inhibition": "-1.16% [at 11.4 µM]"}
{"smiles": "CC(C)OC(=O)CSc1nc(-c2ccc(F)cc2)nc2ccc(F)cc12", "AC50": "inactive"}
{"smiles": "CCc1c(O)c2c(c(O)c1C(C)=O)C(=O)c1c(cc(O)c(C(=O)O)c1C(=O)O)C2=O", "activity, negative = inhibition": "2.06% [at 11.4 µM]"}
{"smiles": "O=C1c2c(O)cc(O)cc2O[C@@H](c2ccc(O)c(O)c2)[C@H]1O", "AC50": "10 µM (active)"}
{"smiles": "C[N+](C)([O-])CCC=C1c2ccccc2CCc2ccccc21", "AC50": "1.26 µM (active)"}
{"smiles": "COc1cc2c(cc1OC)-c1cc(NCc3ccccn3)nc(=O)n1CC2", "AC50": "inactive"}
{"smiles": "Cc1ccc(NS(=O)(=O)c2cc(C(=O)N3CCc4ccccc4C3)ccc2Cl)cc1", "AC50": "1.26 µM (active)"}
{"smiles": "COc1cc2c(cc1OC)-c1cc3ccc(OC)c(OC)c3c[n+]1CC2", "AC50": "inactive"}
{"smiles": "COc1ccc(-n2c(=S)[nH]c3cc(C(=O)NCCCN4CCCC4=O)ccc3c2=O)cc1", "AC50": "inactive"}
{"smiles": "CSc1nnc2c(n1)OC(C)N(C(=O)c1ccccc1)c1ccccc1-2", "note": "(stereo unspecified)", "AC50": "inactive"}
{"smiles": "CCOC(=O)c1c(C)oc2c1cc(O)c1ccccc12", "AC50": "14.1 µM (active)"}
{"smiles": "Cc1ccc2ccccc2c1CSc1nc(N)nc2c1ncn2CC(C)C", "activity, negative = inhibition": "-24.4% [at 11.4 µM]"}
{"smiles": "COC(=O)[C@@]1(Cc2ccc(OC)cc2)[C@@H]2[C@@H](CC(=O)[C@H]2CC(=O)C(=O)N2CCCC2)CN1C(=O)c1ccccc1", "AC50": "0.794 µM (active)"}
{"smiles": "Cc1nnsc1SCC(=O)O", "AC50": "inactive"}
{"smiles": "COc1ccc(Cl)cc1NC(=O)CN1C(=O)CSC1=O", "AC50": "7.94 µM (active)"}
{"smiles": "c1cncc(CNc2nc(-c3ccc4c(c3)OCO4)nc3ccccc23)c1", "AC50": "0.316 µM (active)"}
{"smiles": "CO[C@H]1[C@@H](OC(N)=O)[C@H](O)[C@@H](Oc2ccc3c(O)c(NC(=O)c4ccc(O)c(CC=C(C)C)c4)c(=O)oc3c2C)OC1(C)C", "AC50": "inactive"}
{"smiles": "O=C1c2ccccc2C(=O)N1CC1CCCO1", "note": "(stereo unspecified)", "AC50": "inactive"}
{"smiles": "C[C@@H](C(=O)NCCc1c[nH]c2ccccc12)[C@@H]1C[C@@]1(C)[C@@H](NC(=O)OCc1ccccc1)c1ccccc1", "AC50": "3.16 µM (active)"}
{"smiles": "CS(=O)(=O)c1ccccc1-c1nc(-c2cc(C(F)(F)F)cc(C(F)(F)F)c2)no1", "activity, negative = inhibition": "4.25% [at 2.29 µM]"}
{"smiles": "CN(C)CC/C=C1\\c2ccccc2CSc2ccccc21", "AC50": "inactive"}
{"smiles": "C=CCN1C(=NC(=O)CC)SC2CS(=O)(=O)CC21", "note": "(stereo unspecified)", "AC50": "inactive"}
{"smiles": "CCNc1ncc2nc(-c3ccc(F)cc3)c(=O)n(CCOC)c2n1", "AC50": "inactive"}
{"smiles": "CC(=O)Oc1ccccc1C(=O)Oc1ccccc1C(=O)O", "activity, negative = inhibition": "-1.9% [at 25.6 µM]"}
{"smiles": "O=C(NCCCN1CCCCCC1)[C@@H](c1ccccc1)C1CCCCC1", "AC50": "3.98 µM (active)"}
{"smiles": "O=C(/C=C/c1ccccc1)NC(NC(=S)Nc1ccc(Cl)cc1)C(Cl)(Cl)Cl", "note": "(stereo unspecified)", "AC50": "4.47 µM (active)"}
{"smiles": "O=C(Nc1nnc(C2CC2)s1)c1ccc(S(=O)(=O)c2ccccc2)cc1", "AC50": "inactive"}
{"smiles": "Cc1ccc(-c2ccc(=O)n(CC(=O)N3CCN(c4cccc(C)c4)C(C)C3)n2)cc1", "note": "(stereo unspecified)", "AC50": "14.1 µM (active)"}
